Measurements as given in ChEMBL document CHEMBL3988442, “University of Dundee, Small-Polar-MMV Screening Library” (2021).
Among all 38,000 compounds or so, about 1,200 (3.2%) showed an effect of 50% or more. The median lay at about -58%. The list comes from a sample in which strong results are over-represented; it also holds similar structures and randomly drawn compounds.

Tested on: Plasmodium falciparum
Test: Calibr Malaria Delayed Death Assay SOP
Type: functional, organism-based
Design: scale not given: in the data most compounds retested in dose-response had high values
Conditions: concentration 4.99e-06 (unit not given; other assays of the set use mol/L)

Row | Structure (SMILES) | Percent Effect [%]
1 | O=c1c(CN2CCCCCC2)coc(O)c1CN1CCCCCC1 | 53.69
2 | Clc1ccc(OCCNC2(c3ccc(Br)cc3)CCOCC2)cc1 | 8.374
3 | Cc1cccc(NC(=O)CN(C)C(=O)c2scnc2C)n1 | -36.36
4 | CSc1ccc(CNC2CCN(CCc3ccncc3)CC2)cc1 | 92.6
5 | Cc1csc(N2CCCN(C(=O)Cc3ccc(C)s3)CC2)n1 | -98.4
6 | COc1cc(C)c(S(=O)(=O)CC(=O)N(C)C2CC2)cc1OC | -72.85
7 | CNS(=O)(=O)CCCN1CCCN(Cc2ccccc2)CC1C (stereo not drawn) | 57.31
8 | COc1ccc2c(c1)OCC(CNC(=O)c1cc(C(C)C)on1)C2 (stereo not drawn) | -29.19
9 | CCOC(=O)C(C)NC(=O)N1CCN(c2nc3ccccc3n2C)CC1 (stereo not drawn) | -114
10 | Cc1ccc(CN2CCC3(CCCN(Cc4ccc(F)c(F)c4)C3)C2)o1 (stereo not drawn) | 25.14
11 | CC(C)[C@@H]1CN(CCCOc2ccc(F)cc2)C[C@H]1NS(C)(=O)=O | 53.48
12 | CCc1ccc2nc(C)cc(C(=O)NC[C@@H]3CCNC[C@H]3O)c2c1 | -50.87
13 | Cc1nc(NC(=O)c2c(-n3cnnn3)sc3c2CCC3)sc1C | -110.9
14 | O=S(=O)(Cc1c(F)cccc1Cl)NCCCN1CCCCCC1 | 47.99
15 | Cn1c(CN2CCCC(N3CCCCCC3)C2)cc(=O)n(C)c1=O (stereo not drawn) | -10.45
16 | CC1CCCN(CCNC(=O)c2ccn(-c3ccc(F)cc3)n2)C1 (stereo not drawn) | 48.64
17 | Cc1ccsc1CN(c1nc(CCN)nc2ccccc12)C1CC1 | 51.16
18 | Cc1cc(C[C@@H]2CCC[C@H]2NCc2ccccc2F)on1.O=C(O)CC(O)(CC(=O)O)C(=O)O | -9.902
19 | Cc1cccc(-c2nc(N)nc3c2CN(C(=O)C2CCCC2)C3C)c1 (stereo not drawn) | 35.57
20 | CCC(=O)NC(CC)c1ccccc1C (stereo not drawn) | -70.92
21 | Cc1cccc(N2Cc3nc(N4CCC(C)CC4)ncc3C2=O)c1 | -105.8

Row | Structure (SMILES) | Percent Effect [%]
22 | COc1ncccc1CNCc1c(C(C)C)nn(C)c1OC | -36.33
23 | COc1ccc(C(O)CN2CC(n3cc(C)cn3)C2)cc1 (stereo not drawn) | 19.27
24 | COc1cc(C(=O)NCc2ccc3c(c2)CCCN3C)cc(OC)c1Br | 65
25 | O=C(COCC(=O)N(c1ccccc1)c1ccccc1)N1CCOCC1 | -115.4
26 | CC(=O)Nn1ccc2c(nnc3c(-c4ccc(F)cc4)cnn32)c1=O | -66.29
27 | CCN(CC)CCn1cnc(-c2ccccc2)c1-c1cnn(CC)c1 | 18.58
28 | CC1=C(CCN2CC[C@@H](N3CCC(O)CC3)[C@H](O)C2)C(C)(C)CCC1 | -51.59
29 | CSCC(=O)NC1(c2cccc(Cl)c2)CC1 | -138.1
30 | COC(=O)c1c(C(F)(F)F)cnc(OC)c1Cl | -7.4
31 | Cc1ccc(C(=O)N2CC[C@@]3(O)CCCC[C@H]3C2)cc1 | -98.64
32 | Cc1cc2ccccc2n1CCC(=O)N1CCCC(O)(CN(C)C)CC1 (stereo not drawn) | 54.68
33 | O=C(NCCc1coc(-c2ccccc2)n1)NC1CC1 | -110.7
34 | c1cc(-c2cn3nccc3nc2C2CCCCC2)nc(N2CCCC2)n1 | -1.044
35 | O=C(c1ccco1)N1Cc2nccn2CC(Cn2ncccc2=O)C1 (stereo not drawn) | -89.1
36 | COc1ccc(-c2cccc3c2OC(CN)C3)cc1F (stereo not drawn) | 62.39
37 | O=C(Cn1cnnn1)NC(c1ccccc1)c1ccc2c(c1)CCCO2 (stereo not drawn) | -75.22
38 | COc1ccc2c(ccn2CC(=O)NC[C@@H]2CCCN3CCCC[C@H]23)c1 | -61.04
39 | Cc1ccc(C)c(OC2CCN(C(=O)NCC(=O)N3CCCC3)CC2)c1 | -83.87
40 | CCn1ncc(-c2cc(C(F)(F)F)nc(N3CCC(N)CC3)n2)c1C | 64.36
41 | N#Cc1ccc(F)c(CNc2ccc(F)cc2OCCO)c1 | -1.485
42 | NC(=O)C(CNC(=O)Cc1ccsc1)Cc1ccc(F)cc1 (stereo not drawn) | -150.5

Row | Structure (SMILES) | Percent Effect [%]
43 | OCCN1CCN(Cc2coc(-c3cccc(F)c3)n2)CC1 | -200.4
44 | Cc1cc(OC(F)F)c(C(=O)N2CCC(N(C)C)CC2)s1 | -15.44
45 | Cn1ccnc1CN1CCCCC1c1nc(-c2ccccc2)no1 (stereo not drawn) | -149.2
46 | O=C([C@@H]1CCO[C@@H]2CCN(CC3CC3)C[C@H]21)N1CCCCO1 | -73.92
47 | O=S(=O)(Cc1ccccc1)NCc1ccco1 | -115.6
48 | O=c1c(CN2CCCCCC2)coc(O)c1CN1CCOCC1 | -41.33
49 | O=C(O)C(F)(F)F.O=C([C@H]1C[C@H]2OCC[C@H]2N(Cc2ccoc2)C1)N1CCCCO1 | -83.93
50 | Cc1cccc(CNC2CCN(CCc3ccncc3)CC2)c1C | 75.22
51 | CN1CCCN(c2nccc(-c3cc(C(=O)O)ccn3)n2)CC1 | -114.4
52 | COCCN1C(=O)CC[C@@H]2[C@H]1CCN2S(=O)(=O)c1cccs1 | -44.47
53 | CC[C@H]1CN2CC[C@H]1C[C@@H]2CNC(=O)Nc1cccc(C#N)c1 | -82.85
54 | CCn1cc(CN2CCN(Cc3cccc(OC)c3)C(=O)C2)cc1C#N | 47.6
55 | COc1ccccc1C1CC(=O)Nc2c1c(=O)[nH]n2C(C)C (stereo not drawn) | -127.8
56 | CCCC1SCCN1C(=O)c1ccc(-n2ncc(C#N)c2N)cc1 (stereo not drawn) | -3.634
57 | COCCn1cc(CC(=O)Nc2cc(C)n(C)n2)c2ccccc21 | -50.35
58 | CCc1cc(N2CCC(NCCc3nc(C)c(C)s3)CC2)nc(C)n1 | 38.37
59 | CCN1C[C@H]2[C@@H](C1)N(S(=O)(=O)c1ccccc1F)CC[C@H]2OC.O=C(O)C(F)(F)F | 45.85
60 | Cn1nc(CN2CCCCC2)c2c1CN(C(=O)c1ccoc1)C2 | 14.54
61 | CCc1nc(CN2CCCN(C(=O)CCOC(C)C)CC2)cs1 | -60.5
62 | CCC(NCc1ccccn1)c1ccccc1OCC(=O)NC (stereo not drawn) | -34.3
63 | N#Cc1cnc2c(F)cc(F)cc2c1NC1CCN(CC(N)=O)CC1 | -21.61
